Results: PubChem BioAssay (NCI)
Compounds without any hit were thinned out: in the full panel of roughly 83,000, 20% have a hit.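 Step 1: grow cells in 96-well plates. Step 2: add test compound at a single concentration. Step 3: incubate 48 h. Step 4: record percent growth.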 Unmarked numbers belong to inactive results. Activity calls are given as the source filed them. The calls were made as follows: active = growth percent below 10; inactive = the rest.

Legend:
Assay in all cases: NCI-60 one-dose screen, 48 h (100 = growth as untreated, 0 = no growth, -100 = all killed)
Details in all cases: 10 µM unless noted
NCI-H23 lung = system: NCI-H23 lung
NCI-H226 lung = system: NCI-H226 lung
HOP-62 NSCLC = system: HOP-62 NSCLC
NCI-H460 lung = system: NCI-H460 lung
NCI-H522 lung = system: NCI-H522 lung
A549/ATCC NSCLC = system: A549/ATCC NSCLC
786-0 renal = system: 786-0 renal
COLO 205 colon = system: COLO 205 colon
DU-145 prostate = system: DU-145 prostate
MALME-3M melanoma = system: MALME-3M melanoma
MDA-MB-231 breast = system: MDA-MB-231 breast
RXF 393 renal = system: RXF 393 renal
SF-268 CNS = system: SF-268 CNS
SF-295 CNS = system: SF-295 CNS
SF-539 CNS = system: SF-539 CNS
UACC-257 melanoma = system: UACC-257 melanoma
M14 melanoma = system: M14 melanoma
HCT-15 colon = system: HCT-15 colon
K-562 leukemia = system: K-562 leukemia
NCI-H322M lung = system: NCI-H322M lung

SMILES | growth (NCI-H23 lung) | growth (NCI-H226 lung) | growth (HOP-62 NSCLC) | growth (NCI-H460 lung) | growth (NCI-H522 lung) | growth (A549/ATCC NSCLC) | growth (786-0 renal) | growth (COLO 205 colon) | growth (DU-145 prostate) | growth (MALME-3M melanoma) | growth (MDA-MB-231 breast) | growth (RXF 393 renal) | growth (SF-268 CNS) | growth (SF-295 CNS) | growth (SF-539 CNS) | growth (UACC-257 melanoma) | growth (M14 melanoma) | growth (HCT-15 colon) | growth (K-562 leukemia) | growth (NCI-H322M lung)
Cc1nc2cc(NC(=O)CN3CCN(CCN4C(=O)c5cccc6cccc(c56)C4=O)CC3)ccc2s1 | 60.9% | 48.6% | 60% | 26.5% | 53.2% | 37.6% | 51.4% | 47.1% | 56.8% | 70.6% | 72.2% | 47.8% | 46.2% | 48.3% | 59.4% | 76.8% | 89% | 45% |  | 
CC12CCC3C(CCC4CC(=O)/C(=C\O)CC43C)C1CCC(=O)O2 (centres undefined) | 98.8% | 113% | 90.9% | 115% | 108% | 106% | 92.5% | 150% | 115% | 124% | 111% | 141% | 108% | 109% | 111% | 115% | 95.2% | 121% | 104% | 
Nc1nc(SCc2ccccc2Cl)c(-c2ccccc2)c(SCc2ccccc2Cl)n1 | 83.2% | 105% | 87.9% | 85.6% | 79.3% | 79.3% | 104% | 95% | 98.2% | 110% | 109% | 115% | 105% |  | 114% | 92.4% | 95.3% | 81.3% | 85.3% | 
CCCCCCCC/C=C/CCCCCCCC1=NC(C)(C)CN1CC(C)O (centres undefined) | 67% | 89.6% | 36.5% |  |  | 27.9% | 59% | -91.3% (active) | 69.2% | 68.5% | 30.5% | 14.7% | 55.5% | 32.4% | 29.2% | 87.2% | 31.8% | 18.3% |  | 53.9%
CC/C(=C\c1ccc(N(C)C)cc1)c1ccncc1 | 63.3% | 74.8% | 46.6% | 14.3% |  | 43.5% | 54.6% | 36.1% | 85% | 9.47% (active) | 51.6% | 91.1% | 71.7% | 49% | 58.6% | 75% | 29.6% | 37.5% | 16.2% | 
OC(c1cc(C(F)(F)F)nc2c(C(F)(F)F)cccc12)C1CCCCN1 (centres undefined) | 78.4% | 73.1% | 74.4% | 13.8% | -4.33% (active) |  | 56.7% | 29.3% | 78.8% | 100% | 47.1% |  | 47.9% | 88.2% | 82.8% |  | 76% | 77.5% | 14.7% | 
C=C1CC[C@@H]2[C@](C)(COC(C)=O)[C@H](OC(C)=O)CC[C@@]2(C)[C@@H]1CC(Nc1ccc(S(=O)(=O)Nc2cc(C)on2)cc1)C1=CCOC1=O (some centres undefined) | 71% | 79.5% | 60.2% | 79.5% | -20.2% (active) | 72.2% | 89.8% | 29% | 71.1% | 56.6% | 61.1% | 29.8% | 67.3% | 100% | 6.3% (active) | 68.9% | 29.9% | 0.176% (active) | 9.67% (active) | 
CC[C@@H]1OC(=O)[C@H](C)[C@@H](O[C@H]2C[C@@](C)(OC)[C@@H](O)[C@H](C)O2)[C@H](C)[C@@H](O[C@@H]2O[C@H](C)C[C@H](N(C)C)[C@H]2O)[C@](C)(O)C[C@@H](C)[C@@H]2N[C@@H](COCCOC)O[C@H]([C@H]2C)[C@]1(C)O | 94% | 110% | 107% | 117% | 98.6% | 100% | 95.8% | 98.7% | 100% | 99.5% | 94.6% | 116% | 112% | 110% | 106% | 106% | 99.7% | 109% | 103% | 
